Drawing on PubChem BioAssay AID488969 (Vanderbilt High Throughput Screening Facility, 2010), this text covers z-score for 103 compounds.

Whole data set: some 110,000 compounds, median “z-score” near -0.1, cut for the highest 2% near 2. What follows is part of a selection rich in the highest values, with near analogues and random picks from the rest. Activity calls are given as the source filed them.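 How the source made its calls: active means z-score in the third read window above 3 or below -3; inactive means the rest.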

For the assay, the target named is Metabotropic glutamate receptor 8 (Rattus norvegicus) (UniProt P70579). Nature of the assay: rat mGluR8 modulators via GIRK flux, primary screen, cell-based, thallium flux, HTS (AID 488969). The note with it: HEK293 rat mGluR8, GIRK (G protein-gated inwardly rectifying potassium channel) thallium flux, FluoZin2; at 10 µM; stronger effect = higher value; submaximal glutamate (EC20) added with thallium.
Chain of Metabotropic glutamate receptor 8 (Rattus norvegicus) (P70579 whole entry, looked up): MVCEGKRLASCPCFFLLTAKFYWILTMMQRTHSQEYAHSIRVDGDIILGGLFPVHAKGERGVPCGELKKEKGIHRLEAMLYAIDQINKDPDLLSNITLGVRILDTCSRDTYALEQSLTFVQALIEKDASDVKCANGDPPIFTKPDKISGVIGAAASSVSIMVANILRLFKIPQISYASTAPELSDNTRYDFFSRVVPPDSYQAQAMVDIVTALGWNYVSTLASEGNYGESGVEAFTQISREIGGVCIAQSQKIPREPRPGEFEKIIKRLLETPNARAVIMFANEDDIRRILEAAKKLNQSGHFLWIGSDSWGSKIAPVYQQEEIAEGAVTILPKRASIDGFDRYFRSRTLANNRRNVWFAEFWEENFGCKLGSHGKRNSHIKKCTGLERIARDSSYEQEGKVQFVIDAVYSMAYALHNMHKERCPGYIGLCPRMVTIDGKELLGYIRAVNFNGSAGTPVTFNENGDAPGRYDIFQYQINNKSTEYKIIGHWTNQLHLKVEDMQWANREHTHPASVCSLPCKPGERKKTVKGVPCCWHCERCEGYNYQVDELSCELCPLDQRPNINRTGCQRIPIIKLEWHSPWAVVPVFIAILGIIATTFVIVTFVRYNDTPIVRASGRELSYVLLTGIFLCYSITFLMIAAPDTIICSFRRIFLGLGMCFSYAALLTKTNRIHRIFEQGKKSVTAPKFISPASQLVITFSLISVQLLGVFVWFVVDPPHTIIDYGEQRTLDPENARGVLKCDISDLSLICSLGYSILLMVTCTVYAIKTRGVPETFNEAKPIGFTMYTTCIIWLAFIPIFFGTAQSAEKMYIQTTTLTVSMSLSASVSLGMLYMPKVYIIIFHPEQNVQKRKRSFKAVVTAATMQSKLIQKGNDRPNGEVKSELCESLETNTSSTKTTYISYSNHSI
`Cc1cc(/C=N/NC(N)=O)c(C)c(CO)c1` returned a z-score of -0.0977.

In turn, `CC1(C)CC(c2nc(-c3ccc(Br)cc3)cs2)CCS1` (stereo not drawn) yielded a z-score of 2.26. Consider `O=C(c1ccccc1)c1ccc(OCC(O)CN2CCCCC2)cc1` (stereo not drawn), for which the z-score was determined as 2.13.

Regarding `CCOC(=O)C1=C(CNCc2ccccc2Cl)NC(=O)NC1c1ccc2c(c1)OCO2` (stereo not drawn), the z-score was 0.278. The figure for `CCn1c(Cc2ccccc2)nnc1SCC(=O)Nc1ccc(N2CCOCC2)c(Cl)c1` is -0.645. The figure for `Cc1cccc(N2CCN(C(=O)Cn3nc(Cc4ccncc4)c4ccccc4c3=O)CC2)c1C` is -0.488.

As for `O=C(COc1cccc2ccccc12)NNC(=O)CSCCO`, the z-score was -0.199. Take `CSc1ccccc1C(=O)Nc1cccc(C(C)O)c1` (stereo not drawn): the z-score is 0.209. The compound `O=C(NC1CC1)c1cc2c(s1)-c1ccccc1OC2` showed a z-score of -0.272.

Turning to `CC1CCCCN1C/C=C/c1ccccc1[N+](=O)[O-]` (stereo not drawn), the z-score is -0.203. Compound `O=C(C1CCN(S(=O)(=O)c2cccnc2)CC1)N1CCN(C2CCCC2)CC1` yielded a z-score of -0.318. The figure for `Cc1nc(C(F)(F)F)nc(Nc2ccc(Br)cc2)c1C#N` is -0.188; for `Cc1ccc(C(=O)O/N=C\c2ccc(N3CCOCC3)c([N+](=O)[O-])c2)cc1` it is -0.0662; for `CCc1[nH]nc2c1C(c1ccncc1)C(C#N)=C(N)O2` (stereo not drawn) it is 0.499. `CN1/C(=C\C(=S)NC(=O)c2ccccc2Cl)C(C)(C)c2ccccc21` showed a z-score of 0.0507. The figure for `Cc1ccccc1Cn1c(=N)n(CC(=O)c2ccco2)c2ccccc21` is 2.17; for `CCn1c(NCc2ccco2)nc2c1c(=O)n(C)c(=O)n2C` it is 0.397.

`CSc1ccn(CCC(=O)O)c(=O)n1`: the z-score amounted to -0.489. The result for `Cc1ccc(S(=O)(=O)n2cnc3cc([N+](=O)[O-])ccc32)cc1C` reads 2.81. On to `S=c1[nH]nc(-c2cc3c(s2)-c2ccccc2CC3)o1`, for which the z-score is 16.3 (active). With `O=C(NC(=S)Nc1ccc(N2CCCCC2)c(Cl)c1)c1ccc2c(c1)OCCO2`, the z-score was 0.126. The result for `Cn1cccc1Cc1nnc(SCC(=O)NC2CCCC2)n1-c1ccc(F)cc1` reads 2.33; that for `Cc1n[nH]c(C)c1SCC(=O)Nc1ccc(F)cc1`, 0.159. In the case of `CC(C)Sc1nc2c(c(=O)n1-c1ccc(F)cc1)SCC2`, the z-score came to -0.98. `CCCc1nc(SCC(=O)N2CCN(c3ccccc3)CC2)c2c(=O)n(C)c(=O)n(C)c2n1`: the z-score is 2.39. The figure for `CCCNC(=S)Nc1ccc(Cl)cc1C` is -0.142.

Compound `CCC(=O)NC(=S)Nc1ccc(NC(=O)COc2ccc(Cl)c(C)c2)cc1` showed a z-score of -0.0852. `CCOc1ccc2nc(SCc3ccccc3C#N)sc2c1`: the z-score worked out at -0.141. The result for `O=C(Oc1c(Cl)cc(Cl)c2cccnc12)c1cccc([N+](=O)[O-])c1` reads 9.18 (active). The figure for `Cn1c(=O)c(NCCc2ccccc2)c2c3c(cccc31)C(=O)c1ccccc1-2` is 1.94; for `Cc1nnc(NC(=O)CSc2nc(C(C)C)nc3sc(C)c(C)c23)s1` it is -0.837; for `CN1C2C=C3C(C#N)=C(N)C(C#N)(C#N)[C@H](c4c(F)cccc4F)[C@H]3C1CC2` (stereo partly drawn) it is -0.484. Turning to `CC1(C)Cc2c(sc3c2c(=N)n(Cc2ccco2)c(=O)n3Cc2ccccc2)CO1`, the z-score is -0.918.

Compound `CCn1c(SC(C)C(=O)OC)nnc1-c1c[nH]c2ccccc12` (stereo not drawn) returned a z-score of -0.657. In the case of `CCNC(=S)N/N=C/c1cccc(C)c1`, the z-score is 0.00977.

In turn, `Nc1cc(=O)nc(SCC(=O)N(C2CCCCC2)C2CCCCC2)n1-c1ccccc1` displayed a z-score of -0.245. The figure for `O=C(Cn1c(CC(=O)N2CCOCC2)nc2ccccc21)Nc1ccc2c(c1)OC(F)(F)O2` is 1.15; for `CCn1c(NC(=O)C2CCCCC2)nc2ccccc21` it is 0.0465; for `S=C(c1ccccc1)N1CCCc2ccccc21` it is -0.863. `CCOC(=O)c1c(-c2cccs2)csc1NC(=O)CNCCN1CCOCC1`: the z-score was -0.205.

`CS(=O)(=O)N1CCC(C(=O)Nc2ccc3c(c2)OCCO3)CC1` showed a z-score of 0.0973. Turning to `Cc1cccc(OCC(=O)NC(=S)N2CCCc3ccccc32)c1`, the z-score is 7.99 (active). `Cc1cccc(NC(=S)NNC(=O)c2ccccc2Br)c1`: the z-score was 0.847.

With `COc1cccc(CNCCc2c[nH]c3ccccc23)c1OCc1ccccc1`, the z-score was 1.32. The result for `Cn1c(SCC(N)=O)nnc1-c1ccccc1` reads 0.403; that for `Cc1cccc(C)c1NC(=S)NNc1ncc(C(F)(F)F)cc1Cl`, 0.289. In turn, `O=C(COC(=O)c1cnccn1)c1ccc2ccccc2c1` gave a z-score of 0.118. The result for `CC1CC(C)CN(CCCNC(=O)CCNC(=O)Cn2ccc3ccccc3c2=O)C1` (stereo not drawn) reads -1.48. The figure for `Cc1cc(C)nc(SCc2nnc(SCC(=O)NCc3ccco3)n2-c2ccccc2)n1` is -0.73. The figure for `CCCCCCc1cc2cc(C(=O)NCc3ccccc3)c(=N)oc2cc1O` is 0.891; for `Cc1ccc2ncccc2c1[N+](=O)[O-]` it is -0.242; for `CCN(CC)S(=O)(=O)c1ccc(N2CCOCC2)c(NC(=O)Cc2ccc(Cl)cc2)c1` it is 0.141.

Compound `COC(=O)c1ccc(/C=N/NC(=O)CC(=O)NC(C)C)cc1` gave a z-score of -0.108. In turn, `Cc1cc(C)c(NC(=O)C2CCCCN2C)c(C)c1` (stereo not drawn) yielded a z-score of -0.0533.

In turn, `CC1CCCC(C)N1C(=O)CSc1nnnn1-c1cccc2c1CCCC2` (stereo not drawn) returned a z-score of -0.621. The figure for `Cc1c(Cl)cccc1NC(=O)CNc1cccc(S(=O)(=O)N(C)C)c1` is -0.138. The compound `COc1nc(N/N=C/c2ccc(-c3ccccc3[N+](=O)[O-])o2)nc(N2CCOCC2)n1` returned a z-score of -0.309. `CCc1nc(Nc2ccc(OC)c(OC)c2)c2nnn(Cc3ccccc3Cl)c2n1`: the z-score is 0.049. The compound `CC(C)(C)NCCOc1ccc(Br)cc1` gave a z-score of -0.0295. The figure for `O=C(NC(=S)Nc1ccc(Cl)cn1)c1cccs1` is 10.3 (active); for `COc1ccc(N/C(C)=C2/C(=O)C(=O)N(CCO)C2c2ccc(Br)cc2)cc1` (stereo not drawn) it is 5.05 (active). In turn, `COc1ccccc1NC(=O)Cc1c(F)cccc1Cl` registered a z-score of -0.193. The result for `O=C(O/N=C\c1ccc(N2CCCCC2)c([N+](=O)[O-])c1)c1c(F)cccc1F` reads 2.03. With `CCCC12CN3CCN(CC(C3)/C1=N\NC(=O)c1ccccc1N)C2`, the z-score was -0.119. The figure for `CCOC(=O)c1c(C)nc2sc(C(N)=O)c(N)c2c1-c1ccccc1` is -1.25.

For the compound `O=C(N/C=C\c1ccccc1)NCc1ccc(Cl)cc1`, the z-score was 0.197.

`C=CCn1cc([N+](=O)[O-])nc1C`: the z-score is -0.339. `COC(=O)CSC1=NS(=O)(=O)c2ccccc21` showed a z-score of -2.06. The result for `COC(=O)c1ccc(CSc2nnc(Nc3ccc(OC)cc3)s2)o1` reads 0.755; that for `COc1cc(C(=O)NCC(=O)N/N=C/c2cccs2)cc(OC)c1OC`, -0.174; that for `O=C(O)CN=C(NS(=O)(=O)c1ccc(Cl)cc1)c1ccccc1`, 0.274.

In turn, `CCOc1ccc(C(=O)NC(=S)Nc2ccc(NC(=O)c3ccco3)c(C)c2)cc1[N+](=O)[O-]` returned a z-score of -0.187. In turn, `CCOC(=O)C(CC)Sc1nnc2c3cc(C)ccc3n(C)c2n1` (stereo not drawn) had a z-score of -0.798. Compound `O=C1CCSc2ccc(Cl)cc2N1Cc1ccc(Cl)cc1` showed a z-score of -0.366. In turn, `COc1ccc(-c2nnc(-c3ccc(OCC(C)C)cc3)o2)cc1` came in with a z-score of 0.807. For `CN1C2C=C3C(C#N)=C(N)C(C#N)(C#N)[C@@H](c4ccsc4)[C@@H]3C1CC2` (stereo partly drawn), the z-score was 4.01 (active).

Take `COC(=O)c1sccc1NC(=O)COc1ccccc1Cl`: the z-score was -0.212. The result for `Cc1ccc(C(=O)OCC(=O)Nc2sc3c(c2C#N)CCCC3)cc1NC(=O)c1ccco1` reads 2.03. As for `COc1ccc(NC(=O)c2cc3ccccn3n2)cc1`, the z-score is -0.0979. On to `N#Cc1ccc(OCC(=O)N/N=C2\CCc3ccccc32)cc1`, for which the z-score stood at -0.239.

Compound `NS(=O)(=O)c1ccc(NC(=S)NC(=O)c2ccco2)cc1` registered a z-score of -0.0865. With `NC(=S)N=Nc1c(O)n(Cc2ccc(F)cc2)c2ccccc12`, the z-score worked out at 1.76. `O=C(O)CCCN1C(=O)C2C3CCC(O3)C2C1=O` (stereo not drawn) displayed a z-score of -0.35. The figure for `Cc1sc2ncnc(SCC(=O)NC(=O)NCc3ccco3)c2c1C` is 2.66; for `Cc1sc2ncnc(SCC(=O)c3ccc(Cl)s3)c2c1C` it is 1.06. The result for `CCNc1nc(NC#N)nc(SCC(=O)OCC)n1` reads -0.413.

Compound `Cc1ccc(N2CC3=C(C2=O)C(c2ccccc2)NC(=O)N3C)cc1` (stereo not drawn) gave a z-score of -0.193.

`CCN(CC(=O)c1c(N)n(C)c(=O)n(C)c1=O)c1cccc2ccccc12`: the z-score stood at 2.55. In turn, `Cc1nn(C)cc1CNC(=O)Nc1ccc(Cl)c(Cl)c1` showed a z-score of 2.06. The result for `CC1CCCCN1C(=O)CSc1nnc(-c2cccnc2)n1C1CCCCC1` (stereo not drawn) reads 0.109; that for `CCN(CC)c1ccc(NC(=O)CN2CCN(S(=O)(=O)c3cc(Cl)ccc3OC)CC2)cc1`, -0.269.

`Cc1noc(C)c1C(=O)N1CCc2ccccc2C1` showed a z-score of 1.98. The figure for `O=C(COC(=O)CCC1CCCC1)Nc1ccc(Cl)cc1F` is -0.306; for `O=C(CN1C(=O)c2cccc3cccc1c23)NCc1ccc2c(c1)OCO2` it is -0.178. The result for `CCN(CC)S(=O)(=O)c1csc(C(=O)OCC(=O)c2ccccc2)c1` reads -0.217.

On to `COc1ccccc1N1CCN(C(CNC(=O)c2ccc3c(c2)OCO3)c2cccnc2)CC1` (stereo not drawn), for which the z-score is 0.0309.

Consider `COC(=O)c1ccccc1NC(=S)NC(=O)CC(C)C`, for which the z-score is 0.252. The figure for `CCOC(=O)c1c(NC(=O)c2ccc(C)cc2)sc2c1CC(C)(C)OC2` is -0.222; for `O=c1c2cccnc2[nH]c(=S)n1Cc1ccccc1` it is 3 (active). The result for `COc1ccccc1Nc1nnc(C)c(=O)[nH]1` reads -0.361; that for `CC(NC(=O)Nc1nnc(C(F)(F)F)s1)N1C(=O)C2C3C=CC(C3)C2C1=O` (stereo not drawn), 0.0447. Compound `O=C(NCCSCc1ccco1)Nc1ccc(Cl)cc1` came in with a z-score of 0.159. Consider `CC(/C=N/n1c(-c2ccco2)n[nH]c1=S)=C\c1ccco1`, for which the z-score was 0.1.
